# Measured values from the supplement of paper PMC8728848.
# This is one part of a sample in which the strongest signals are shown more often than they occur.
# B1: SJCP1084 (Schistosoma japonicum) (protein)
# chain: MRIINLVIISTALLLINLLQTKSQANGEDTKNGTPDDPGLTKSTELKVEVQALLKDKKTNMRVKWNENLLDNTKPEYHNLRDEACELLLQIVRSVVPLSQDDGECKDVTFTKYVVGTKDGAVNVKLTITFKDSVAINQKPMDLKLKLENDFKNLQSESTLKATKPTFTVKVEKRLIPISKPQTTPPTTAKNDASKENVGDIGGEDSTVPTAAPATAASANEEKDEGDKDNKDSQHPNVLTSNVNDRNLIIALVALMILAIGVALTAAVKQR
# Key:
# Assay in all cases: glycan array binding signal (z-score within array); higher = stronger binding
# Settings in all cases: glycan notation: IUPAC condensed, linker removed
# Fuc(a1-2)Gal(b1-3)GlcNAc = target: Fuc(a1-2)Gal(b1-3)GlcNAc
# Outline: (§1)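 Glycan array binding is given as a within-array Z-score, which can be read as non-binding when negative. The arrays, 3228 of them, came from the Consortium for Functional Glycomics database and were retained only where the protein sequence was available. Z-scores were averaged across arrays of the same protein sequence at different concentrations or buffers and across linkers.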
# [1] = target: Fuc(a1-2)Gal(b1-3)GlcNAc(b1-3)[Gal(b1-4)GlcNAc(b1-6)]Gal(b1-4)Glc
# Outline: as §1
# [2] = target: Fuc(a1-2)Gal(b1-3)[Fuc(a1-4)]GlcNAc
# Outline: as §1
# [3] = target: Fuc(a1-2)Gal(b1-3)[Fuc(a1-4)]GlcNAc(b1-2)Man(a1-3)[Fuc(a1-2)Gal(b1-3)[Fuc(a1-4)]GlcNAc(b1-2)Man(a1-6)]Man(b1-4)GlcNAc(b1-4)[Fuc(a1-6)]GlcNAc(b1-4)[Fuc(a1-6)]GlcNAc
# Outline: as §1
# [4] = target: Fuc(a1-2)Gal(b1-3)[Fuc(a1-4)]GlcNAc(b1-3)[Fuc(a1-3)[Gal(b1-4)]GlcNAc(b1-6)]Gal(b1-4)Glc
# Outline: as §1
# [5] = target: Fuc(a1-2)Gal(b1-4)GlcNAc(b1-2)Man
# Outline: as §1
# [6] = target: Fuc(a1-2)Gal(b1-4)GlcNAc(b1-3)Gal(b1-4)GlcNAc(b1-2)Man(a1-3)[Fuc(a1-2)Gal(b1-4)GlcNAc(b1-3)Gal(b1-4)GlcNAc(b1-2)Man(a1-6)]Man(b1-4)GlcNAc(b1-4)GlcNAc
# Outline: as §1
# [7] = target: Fuc(a1-2)[Gal(a1-3)]Gal(b1-4)GlcNAc(b1-3)GalNAc
# Outline: as §1
# [8] = target: Fuc(a1-2)[GalNAc(a1-3)]Gal
# Outline: as §1
# [9] = target: Fuc(a1-2)[GalNAc(a1-3)]Gal(b1-3)GalNAc(a1-3)[Fuc(a1-2)]Gal(b1-4)GlcNAc
# Outline: as §1
# [10] = target: Fuc(a1-2)[GalNAc(a1-3)]Gal(b1-3)GlcNAc
# Outline: as §1
# [11] = target: Fuc(a1-2)[GalNAc(a1-3)]Gal(b1-3)GlcNAc(b1-3)GalNAc
# Outline: as §1
# [12] = target: Fuc(a1-2)[GalNAc(a1-3)]Gal(b1-4)[Fuc(a1-3)]GlcNAc(b1-3)GalNAc
# Outline: as §1
# [13] = target: Fuc(a1-3)[Gal3S(b1-4)]GlcNAc
# Outline: as §1
# [14] = target: Gal(a1-4)Gal(b1-3)GlcNAc(b1-2)Man(a1-3)[Gal(a1-4)Gal(b1-3)GlcNAc(b1-2)Man(a1-6)]Man(b1-4)GlcNAc(b1-4)GlcNAc
# Outline: as §1
# [15] = target: Gal(b1-3)GlcNAc(b1-3)Gal(b1-4)GlcNAc(b1-2)Man(a1-3)[Gal(b1-3)GlcNAc(b1-3)Gal(b1-4)GlcNAc(b1-2)Man(a1-6)]Man(b1-4)GlcNAc(b1-4)GlcNAc
# Outline: as §1
# [16] = target: Gal(b1-3)[Fuc(a1-4)]GlcNAc(b1-6)GalNAc
# Outline: as §1
# [17] = target: Gal(b1-4)GalNAc(a1-3)[Fuc(a1-2)]Gal(b1-4)GlcNAc
# Outline: as §1
# [18] = target: Gal(b1-4)GlcNAc(b1-2)[Gal(b1-4)GlcNAc(b1-6)]Man(a1-6)[Gal(b1-4)GlcNAc(b1-2)Man(a1-3)]Man(b1-4)GlcNAc(b1-4)[Fuc(a1-6)]GlcNAc
# Outline: as §1
# [19] = target: Gal(b1-4)GlcNAc(b1-3)Gal(b1-4)GlcNAc(b1-2)Man(a1-3)[Gal(b1-4)GlcNAc(b1-3)Gal(b1-4)GlcNAc(b1-2)Man(a1-6)]Man(b1-4)GlcNAc(b1-4)[Fuc(a1-6)]GlcNAc
# Outline: as §1
# [20] = target: Gal(b1-4)GlcNAc(b1-3)Gal(b1-4)GlcNAc(b1-3)Gal(b1-4)GlcNAc(b1-2)Man(a1-3)[Gal(b1-4)GlcNAc(b1-3)Gal(b1-4)GlcNAc(b1-3)Gal(b1-4)GlcNAc(b1-2)Man(a1-6)]Man(b1-4)GlcNAc(b1-4)[Fuc(a1-6)]GlcNAc
# Outline: as §1
# [21] = target: Gal(b1-4)GlcNAc(b1-3)Gal(b1-4)GlcNAc(b1-3)Gal(b1-4)GlcNAc(b1-3)Gal(b1-4)GlcNAc(b1-2)Man(a1-3)[Gal(b1-4)GlcNAc(b1-3)Gal(b1-4)GlcNAc(b1-3)Gal(b1-4)GlcNAc(b1-3)Gal(b1-4)GlcNAc(b1-2)Man(a1-6)]Man(b1-4)GlcNAc(b1-4)[Fuc(a1-6)]GlcNAc
# Outline: as §1
# [22] = target: Gal(b1-4)GlcNAc(b1-3)Gal(b1-4)GlcNAc(b1-3)Gal(b1-4)GlcNAc(b1-3)Gal(b1-4)GlcNAc(b1-3)Gal(b1-4)GlcNAc(b1-2)Man(a1-3)[Gal(b1-4)GlcNAc(b1-3)Gal(b1-4)GlcNAc(b1-3)Gal(b1-4)GlcNAc(b1-3)Gal(b1-4)GlcNAc(b1-3)Gal(b1-4)GlcNAc(b1-2)Man(a1-6)]Man(b1-4)GlcNAc(b1-4)GlcNAc
# Outline: as §1
binder,measurement,setting,value
B1,glycan array binding signal (z-score),Fuc(a1-2)Gal(b1-3)GlcNAc,0.181
same,glycan array binding signal (z-score),[1],-0.827
same,glycan array binding signal (z-score),[2],0.425
same,glycan array binding signal (z-score),[3],-0.159
same,glycan array binding signal (z-score),[4],-0.831
same,glycan array binding signal (z-score),[5],1.24
same,glycan array binding signal (z-score),[6],4.99
same,glycan array binding signal (z-score),[7],-0.455
same,glycan array binding signal (z-score),[8],0.405
same,glycan array binding signal (z-score),[9],-0.717
same,glycan array binding signal (z-score),[10],0.643
same,glycan array binding signal (z-score),[11],2.68
same,glycan array binding signal (z-score),[12],-0.545
same,glycan array binding signal (z-score),[13],-1.01
same,glycan array binding signal (z-score),[14],3.06
same,glycan array binding signal (z-score),[15],0.617
same,glycan array binding signal (z-score),[16],-0.381
same,glycan array binding signal (z-score),[17],-0.495
same,glycan array binding signal (z-score),[18],2.77
same,glycan array binding signal (z-score),[19],4.14
same,glycan array binding signal (z-score),[20],3.35
same,glycan array binding signal (z-score),[21],3.73
same,glycan array binding signal (z-score),[22],4.37
